The other results are listed elsewhere or left out. No count for the full screen is at hand.

In the test the target is furin, P09958. Briefly: furin cleavage Z-score vs untreated control; higher = more cleavage, active = 3.5 or more, inactive = 1 or less, 8 variable residues between constant flanks. The protocol:
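Multiplexed peptide-cDNA fusion cleavage assay. 8-mer variable peptides flanked by constant Cys-Ala (N-term) and Ala-Gly-Asn-Ala-Ser-Ala-Ser-Ala (C-term) and conjugated to a cDNA oligonucleotide were bead-immobilised via the N-terminus. They were treated with purified furin at a 1:10 enzyme:substrate ratio in 50 mM HEPES pH 7.5, 1 mM CaCl2, 100 mM NaCl for 7.5, 15 or 30 min. Released cDNA was counted by next-generation sequencing, and log counts versus no-furin controls were lowess-adjusted and converted to robust Z-scores.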

furin, P09958, sequence (P09958 whole entry, the tested form may be a part): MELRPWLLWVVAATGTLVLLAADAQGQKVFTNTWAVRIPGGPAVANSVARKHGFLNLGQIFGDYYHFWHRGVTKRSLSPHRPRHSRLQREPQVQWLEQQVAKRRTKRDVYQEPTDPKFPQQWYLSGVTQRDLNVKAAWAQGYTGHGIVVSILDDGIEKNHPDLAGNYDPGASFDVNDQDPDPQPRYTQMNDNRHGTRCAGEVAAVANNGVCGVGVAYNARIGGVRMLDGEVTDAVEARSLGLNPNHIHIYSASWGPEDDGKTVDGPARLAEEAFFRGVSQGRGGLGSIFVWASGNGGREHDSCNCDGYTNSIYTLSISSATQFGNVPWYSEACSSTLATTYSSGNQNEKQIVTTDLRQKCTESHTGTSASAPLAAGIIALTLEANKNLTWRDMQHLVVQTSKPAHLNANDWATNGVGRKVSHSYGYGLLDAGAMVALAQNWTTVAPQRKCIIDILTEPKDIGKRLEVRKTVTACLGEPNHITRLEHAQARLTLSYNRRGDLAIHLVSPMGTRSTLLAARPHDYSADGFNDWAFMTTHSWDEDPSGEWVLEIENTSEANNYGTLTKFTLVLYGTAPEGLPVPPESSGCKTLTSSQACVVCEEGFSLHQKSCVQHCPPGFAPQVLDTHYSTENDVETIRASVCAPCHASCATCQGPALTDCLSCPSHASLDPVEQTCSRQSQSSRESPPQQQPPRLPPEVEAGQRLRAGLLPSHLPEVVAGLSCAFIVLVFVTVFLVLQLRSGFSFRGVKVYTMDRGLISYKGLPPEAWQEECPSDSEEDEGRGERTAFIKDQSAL

B1: HC1272 (peptide)
chain: CADAELIEANAGNASASA
With B1, the “furin cleavage Z-score” value is 1.56 (7.5 min), 1.04 (15 min) and 0.698 (inactive) (30 min).

B2: HC731 (peptide)
chain: CAPVRRRGDSAGNASASA
Take B2: the “furin cleavage Z-score” value runs as follows: (7.5 min) -0.373 (inactive); (15 min) 0.103 (inactive); (30 min) -0.876 (inactive).

B3: FS-1126 (peptide)
chain: CAGLDRLRRVAGNASASA
For B3, the “furin cleavage Z-score” value runs as follows: (7.5 min) 0.977 (inactive); (15 min) 1.09; (30 min) 1.81.

B4: FS-391 (peptide)
chain: CAYLRRRRRVAGNASASA
Take B4: the “furin cleavage Z-score” value was 9.87 (active) (7.5 min), 10.2 (active) (15 min) and 8.18 (active) (30 min).

B5: FS-1247 (peptide)
chain: CAPVRRWRRVAGNASASA
With B5, the “furin cleavage Z-score” value reads like this: (7.5 min) 9.64 (active); (15 min) 9.32 (active); (30 min) 6.63 (active).

B6: FS-1127 (peptide)
chain: CAGLGRRRRVAGNASASA
On to B6, for which the “furin cleavage Z-score” value reads like this: (7.5 min) 6.73 (active); (15 min) 8.39 (active); (30 min) 7.41 (active).

B7: FS-1519 (peptide)
chain: CADVSRARRVAGNASASA
B7: the “furin cleavage Z-score” value was 0.954 (inactive) (7.5 min), 1.02 (15 min) and 1.74 (30 min).

B8: FS-633 (peptide)
chain: CAYINRKKKVAGNASASA
B8: the “furin cleavage Z-score” value is -0.8 (inactive) (7.5 min), -0.697 (inactive) (15 min) and -0.973 (inactive) (30 min).

B9: HC1895 (peptide)
chain: CATTPCSHSWAGNASASA
On to B9, for which the “furin cleavage Z-score” value is, setting by setting: (7.5 min) -0.676 (inactive); (15 min) 1.01; (30 min) -1.05 (inactive).

B10: HC314 (peptide)
chain: CASIYPGHITAGNASASA
On to B10, for which the “furin cleavage Z-score” value reads like this: (7.5 min) -1.99 (inactive); (15 min) -1.12 (inactive); (30 min) 0.0447 (inactive).

B11: HC1246 (peptide)
chain: CALTSMLTDPAGNASASA
For the sequence B11, the “furin cleavage Z-score” value runs as follows: (7.5 min) -0.19 (inactive); (15 min) -0.57 (inactive); (30 min) -0.448 (inactive).

B12: HC1835 (peptide)
chain: CAHTPCSGSWAGNASASA
Regarding B12, the “furin cleavage Z-score” value is -0.934 (inactive) (7.5 min), -0.656 (inactive) (15 min) and -1.49 (inactive) (30 min).

These data come from the supplement of paper PMC3545927.
